Screening results: PubChem, National Center for Advancing Translational Sciences (NCATS)
HCMV antiviral = blocks human cytomegalovirus replication. HFF cells, HCMV-luciferase reporter, 72 h; hits give low values. activity change, negative = inhibition, % at 57.5 µM. hit rate 4.5% among 410,000; in the data active = activity change below about -60%; inconclusive = no clear call, values can overlap the other calls; inactive = above about -39%
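Cell-based, HFFs, 1000 cells/well, 16 h 37C; cpds in DMSO + HCMV-luc, MOI 1 PFU/cell; 72 h 37C; OneGlo luminescence after 5 min RT; norm. to buffer vs Salinomycin 10uM.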
CHX counter = counter-screen hit for Shiga toxin inhibitors, cycloheximide. AID 2314. max response, %. hit rate 12% among 300,000. cell reporter, cycloheximide protein synthesis inhibition counterscreen; in the data active = max response mostly above about 13%, no sharp cut-off; inactive = mostly below about 14%; note: read at 38.3 µM for the half of the compounds with a filed dose
Pf growth 48h = P. falciparum growth inhibition at 48 hours (one generation) | P. falciparum luciferase growth in erythrocytes, 48 h | AID 504832 | hit rate 5.9% among 310,000 | Potency, µM (series often up to 28.7 µM), usual class: inhibitors
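Here the parasites carry a stable luciferase gene and grow inside erythrocytes in Albumax-based RPMI medium with compound for one erythrocytic cycle. Activity is scored as loss of luminescent signal.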
Pf growth 96h = P. falciparum growth inhibition at 96 hour, primary screen for plastid delayed-death inhibitors | Potency, µM (titrated, usually from 28.7 µM), hits mostly inhibitors | P. falciparum luciferase reporter growth, 96 h | hit rate 6.9% among 320,000
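Compounds incubated with erythrocytes infected by luciferase-expressing P. falciparum (2% hematocrit, 0.05% parasitemia final) for 96 hours, 37 C in 5% CO2. Growth inhibition scored as decreased luciferase luminescence.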
Shiga inhibitor = blocks Shiga toxin action in Vero cells; Vero cells, Shiga toxin protein synthesis inhibition reporter; inhibition, % at 38.7 µM; hit rate 9.2% among 290,000; in the data active = inhibition mostly above about 28%, no sharp cut-off; inactive = mostly below about 43%
Large screens that a line does not name were inactive. Only some compounds are listed: those with a hit (about 20% of all), similar ones and a draw of the others. Unless noted, calls come from the whole dose curve; as a rule, active = well fitted inhibition curve with a large enough effect; inconclusive = small, poorly fitted or top-dose-only effect, or another doubt; inactive = no such curve, though single readings can be large or run the other way.

Nc1ccccc1S(=O)(=O)Nc1cccc2cccnc12	none (no result: HCMV antiviral, Pf growth 48h, Pf growth 96h)
COc1ccc2sc(-c3ccc(S(C)(=O)=O)cc3)c(-c3ccc4c(c3)OCCO4)c2c1	none (no result: CHX counter, Pf growth 48h, Pf growth 96h, Shiga inhibitor)
Cn1c(=O)n(CCc2ccccc2)c(=O)c2c1ncn2Cc1ccccc1	Pf growth 48h inconclusive
CCN(CC(=O)Nc1ccc(OC)cc1)C(=O)c1ccc2c(c1)NC(=O)CS2	none (no result: CHX counter, Shiga inhibitor)
C[C@H](C(=O)OCO/N=[N+](\[O-])N1CCCC1)c1cccc2ccccc12	none (no result: HCMV antiviral, Pf growth 48h, Pf growth 96h)
CC(C)NC(=O)N1CCC(c2nc3ccccc3s2)CC1	none
O=C(CCCc1nc(-c2ccccc2)no1)Nc1cc(C(F)(F)F)cc(C(F)(F)F)c1	none (no result: CHX counter, Pf growth 48h, Pf growth 96h, Shiga inhibitor)
Cc1cc(C)c2sc(N(Cc3cccnc3)C(=O)CCS(=O)(=O)c3ccccc3)nc2c1	none (no result: CHX counter, Pf growth 48h, Pf growth 96h, Shiga inhibitor)
O=C(Nc1ccc2nc(-c3cccnc3)[nH]c2c1)c1ccccc1F	CHX counter 15.0, Pf growth 48h inconclusive
CCn1c(N2CCN(S(=O)(=O)c3ccccc3C(F)(F)F)CC2)nc2ccccc21	Pf growth 48h inconclusive, Pf growth 96h inconclusive
CC(C)C(=O)NNC(=O)CSc1nc(C2CCCCC2)nc2ccccc12	Pf growth 96h 1.5µM
CC1=C(C(=O)Nc2ccc(C)cc2C)C(c2ccc(O)cc2)n2nc(SCC(=O)c3ccc(C)cc3)nc2N1 (stereo not given)	none (no result: CHX counter, Pf growth 48h, Pf growth 96h, Shiga inhibitor)
CCc1cc(=O)oc2c3c(cc(OCC(=O)NCc4cccnc4)c12)OC(C)(C)CC3	Pf growth 48h 9.3µM, Pf growth 96h inconclusive
CC(C1CC2CCC1C2)N1CC(O)=C(c2nc3ccccc3[nH]2)C1=N (stereo not given)	Pf growth 48h inconclusive, Pf growth 96h 3.3µM
COc1cccc(C(=O)NC2CC3CCCC(C2)N3Cc2ccc(C)cc2)c1 (stereo not given)	Pf growth 48h inconclusive, Pf growth 96h inconclusive
O=C(Nc1nc(-c2ccc(S(=O)(=O)N3CCCC3)cc2)cs1)c1cccs1	HCMV antiviral -87, Pf growth 48h inconclusive
Cc1cccc(N2CC(c3nc4ccccc4[nH]3)CC2=O)c1 (stereo not given)	none
Cc1ccc(OCC(=O)NC2CCCCCC2)cc1C	CHX counter 25, Pf growth 96h 10µM
O=C(CNS(=O)(=O)c1ccc(Br)s1)Nc1ccc2c(c1)OCCO2	CHX counter 32, Pf growth 48h inconclusive, Pf growth 96h 13µM
O=C(Nc1nc(-c2ccc(S(=O)(=O)N3CCCCCC3)cc2)cs1)c1cccs1	Pf growth 48h inconclusive
CC(=O)N1c2ccc(S(=O)(=O)N3CCC(C(=O)NC4CCC(C)CC4)CC3)cc2CC1C (stereo not given)	Pf growth 48h inconclusive, Pf growth 96h 5.2µM
Cc1ccc(Cl)cc1N1CCN(C(CC(C)C)c2nnnn2CC2CCCO2)CC1 (stereo not given)	Pf growth 48h inconclusive
CN(C(=O)CSc1nc2ccccc2n1C)C1CCS(=O)(=O)C1 (stereo not given)	HCMV antiviral inconclusive (no result: CHX counter, Shiga inhibitor)
O=C(c1cc(F)ccc1F)C1CCCN(C(=O)c2cccs2)C1 (stereo not given)	HCMV antiviral inconclusive, Pf growth 96h inconclusive
C=CCNC(=S)N/N=C/c1ccc(C)cc1C	HCMV antiviral -62.1, Pf growth 48h 10.4µM, Pf growth 96h inconclusive
CCOc1ccc(C(=O)Nc2cccc(C(=O)O)c2C)cc1Cl	HCMV antiviral inconclusive, CHX counter 31.5, Shiga inhibitor 65.7
CN1CCN(c2ccc(Cl)cc2NC(=O)c2ccc(=O)n(C)n2)CC1	Pf growth 96h inconclusive
CCOc1ccccc1NC(=O)CSc1nnc2c(CC)c(C)nc(N)n12	none (no result: Pf growth 96h)
O=C(Nc1ccccc1N1CCCCC1)C1CCN(S(=O)(=O)c2cccc(C(F)(F)F)c2)CC1	Pf growth 48h 8.3µM, Pf growth 96h inconclusive (no result: CHX counter, Shiga inhibitor)
O=c1c(O)c(-c2ccc3c(c2)OCO3)oc2ccccc12	CHX counter 34, Pf growth 48h inconclusive, Pf growth 96h inconclusive
Cc1ccc(C(=O)OCC(=O)NCc2cccc(Cl)c2)cc1S(=O)(=O)N1CCCCC1	HCMV antiviral inconclusive, Pf growth 48h inconclusive (no result: CHX counter, Shiga inhibitor)
O=[N+]([O-])c1cc(-c2cnc3ccccc3n2)ccc1Oc1ccc(Br)cc1	CHX counter 29.2, Shiga inhibitor 110.6
C=C1/C(=C\C=C2/CCC[C@]3(C)[C@@H]([C@H](C)/C=C/[C@@H](O)C4CC4)CC[C@@H]23)C[C@@H](O)C[C@@H]1O	none (no result: HCMV antiviral, CHX counter, Shiga inhibitor)
CCCC1=[N+](CC(=O)c2ccc(C)cc2)CCn2cccc21	Pf growth 48h 10µM, Pf growth 96h inconclusive
CC(NS(=O)(=O)c1cccc(Cl)c1)C(=O)Nc1ccc(-c2nc3ccccc3s2)cc1 (stereo not given)	CHX counter 38, Pf growth 48h inconclusive (no result: Pf growth 96h)
C[C@H](NC(=O)Nc1ccccc1F)C(=O)O	Pf growth 96h inconclusive
Cc1ccc(-c2c[n+](Cc3ccc(Cl)cc3)c3n2CCC3)cc1	HCMV antiviral -79.1, Pf growth 48h 0.928µM, Pf growth 96h 0.294µM
Cc1ccc(-c2nc(CN(C)C)cc(CN(C)C)c2O)cc1	Pf growth 48h 6.57µM, Pf growth 96h inconclusive
O=C(Nc1ccccc1)Nc1ccc(Cl)c(S(=O)(=O)N2CCOCC2)c1	HCMV antiviral -62.4, Pf growth 48h 9.28µM, Pf growth 96h inconclusive
CCOC(=O)Cc1csc(NC(=O)CCCc2ccccc2)n1	none
Cc1ccccc1NC(=O)c1cccc(NC(=O)c2c(C(=O)O)cccc2[N+](=O)[O-])c1	none (no result: CHX counter, Pf growth 48h, Pf growth 96h, Shiga inhibitor)
Cc1c(N(C)C(=O)C2CCCN2S(=O)(=O)c2ccccc2)c(=O)n(-c2ccccc2)n1C (stereo not given)	Pf growth 96h 2.3µM
Cc1cc(-n2c(C)cc(C(=O)CSc3nnc4sc5ccccc5n34)c2C)no1	CHX counter 24.1, Shiga inhibitor 87.2
O=C(CCCSc1nc2ccccc2s1)NCc1ccc2c(c1)OCO2	CHX counter 17
CC(=O)N1CCN(C(=O)c2cccc(S(=O)(=O)N3c4ccccc4CC3C)c2)CC1 (stereo not given)	none (no result: CHX counter, Pf growth 48h, Pf growth 96h, Shiga inhibitor)
Cc1ccccc1C(=O)OCc1cc(=O)n2nc(C(C)C)sc2n1	none (no result: CHX counter, Pf growth 48h, Pf growth 96h, Shiga inhibitor)
CCOC(=O)c1[nH]c(C)c(C(=O)OCc2ccccc2F)c1C	CHX counter 12
CCCCc1nc2ccccc2[nH]1	none
Cc1ccsc1C=C1C(=O)c2ccccc2C1=O	none
COCc1c(C(=O)OC/C(O)=C(\C#N)c2nc3ccccc3[nH]2)oc2ccccc12	none
Cc1ccc2c(c1)C(c1ccc([N+](=O)[O-])cc1)=NNC(c1ccc(Br)cc1)=N2	Pf growth 96h inconclusive
O=C(NC1CCCC1)c1cc2ccccc2o1	CHX counter 40, Shiga inhibitor 56
CN(C)/C=C/C(=O)c1cc(N2CCOCC2)ccc1[N+](=O)[O-]	none
COc1ccc(N2CCN(C(=O)C3CCN(c4nc5ccc(C)cc5[nH]4)CC3)CC2)cc1	none (no result: CHX counter, Pf growth 48h, Pf growth 96h, Shiga inhibitor)
Cc1ccc(Nc2nc(NCCO)c3ccccc3n2)cc1C	Pf growth 48h 0.47µM, Pf growth 96h inconclusive (no result: Shiga inhibitor)
CCN1CCCc2cc(CN(CCN3CCOCC3)C(=S)Nc3cccc(C)c3)ccc21	HCMV antiviral -65, Pf growth 48h inconclusive, Pf growth 96h 12µM
O=C(c1ccoc1)N1CCN(c2cc(-c3ccco3)nc3cc(-c4ccccc4)nn23)CC1	HCMV antiviral -73 (no result: CHX counter, Pf growth 48h, Pf growth 96h, Shiga inhibitor)
CC(C)=CCC/C(C)=C/CC/C(C)=N/O	none
